Rows were chosen to be rich in hits. Some 2.5% of all compounds tested hit in one or more screens of this group.
Pol eta inh = blocks human DNA polymerase eta activity | Q9Y253 | recombinant Pol eta, fluorescent DNA replication assay | Potency, µM (highest dose often 114 µM), for the others: top-dose activity change, negative = inhibition, actives largely listed as inhibitors | hit rate 1.2% among 390,000 | AID 588591; also: % is scaled to controls: 0 for no effect and ±100 for the full control effect
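Fluorescent replication assay: 50 nM final substrate added after a 15 min room-temperature compound preincubation with 10 nM enzyme. Signal taken at 0 min and again at 10 min.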
Pol beta inh = DNA polymerase beta (human) inhibition; P06746; Pol beta primer extension/strand displacement, fluorescence kinetic; Potency, µM (series often up to 114 µM), for inactives: at the highest dose activity change, negative = inhibition, usual class: inhibitors; hit rate 1.3% among 340,000; AID 485314; also: % is scaled to controls: 0 for no effect and ±100 for the full control effect
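Enzyme-only controls used 10 nM Pol beta; buffer lacking enzyme served as negative control. Compound preincubated 15 min, then 50 nM substrate added; 0 and 10 min reads at room temperature.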
Pol kappa inh = inhibitors of human DNA polymerase kappa; Q9UBT6; purified Pol kappa, fluorescent DNA synthesis assay, 10 min; Potency, µM (highest dose often 107 µM), without a hit: top-dose activity, negative = inhibition, usual class: inhibitors; hit rate 0.53% among 400,000; also: % is scaled to controls: 0 for no effect and ±100 for the full control effect
Target sequence (Q9UBT6 whole entry, looked up): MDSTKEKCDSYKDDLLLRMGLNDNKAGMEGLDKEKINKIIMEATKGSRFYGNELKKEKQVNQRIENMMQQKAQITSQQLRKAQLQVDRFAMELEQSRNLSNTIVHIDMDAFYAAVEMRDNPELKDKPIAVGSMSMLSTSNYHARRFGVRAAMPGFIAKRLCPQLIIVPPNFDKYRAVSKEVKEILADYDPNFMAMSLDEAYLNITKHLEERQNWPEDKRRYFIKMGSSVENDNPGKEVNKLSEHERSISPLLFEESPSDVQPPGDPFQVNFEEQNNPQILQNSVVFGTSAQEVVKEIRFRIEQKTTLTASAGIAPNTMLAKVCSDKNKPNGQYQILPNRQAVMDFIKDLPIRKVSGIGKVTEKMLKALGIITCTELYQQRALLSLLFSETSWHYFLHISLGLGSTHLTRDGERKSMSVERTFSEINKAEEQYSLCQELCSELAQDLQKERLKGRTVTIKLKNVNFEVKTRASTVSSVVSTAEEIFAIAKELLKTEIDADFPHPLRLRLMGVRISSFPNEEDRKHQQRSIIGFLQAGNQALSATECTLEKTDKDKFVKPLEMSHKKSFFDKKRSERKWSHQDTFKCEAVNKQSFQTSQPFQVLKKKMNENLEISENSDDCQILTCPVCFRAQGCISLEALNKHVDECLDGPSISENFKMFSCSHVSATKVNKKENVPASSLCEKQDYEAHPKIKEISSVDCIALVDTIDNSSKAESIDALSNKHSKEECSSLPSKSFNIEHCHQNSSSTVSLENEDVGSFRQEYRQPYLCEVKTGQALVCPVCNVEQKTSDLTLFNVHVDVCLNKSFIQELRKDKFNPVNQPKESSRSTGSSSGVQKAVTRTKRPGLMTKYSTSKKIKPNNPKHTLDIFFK
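50 nM final substrate added after 15 min RT preincubation of 10 nM Pol kappa with compound; fluorescence read at 0 and 10 min.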
L3MBTL1 block = blocks human L3MBTL1; Q9Y468; Potency, µM (highest dose often 57.1 µM), inactives show at the highest dose activity, negative = inhibition, hits mostly inhibitors; AlphaScreen L3MBTL1–H3K9me1 peptide binding; AID 485360; hit rate 0.66% among 230,000; also: % is scaled to controls: 0 for no effect and ±100 for the full control effect; nearly all actives have a fitted effect of over 60% in size
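First, the protein-peptide complex forms for 30 min at room temperature (L3MBTL1 50 nM, biotinylated H3K9me1 peptide 75 nM). Next, compounds are pin-transferred and incubated 30 min. Finally, AlphaScreen beads are added and read after 30 min.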
WRN inhibitor = blocks human WRN helicase. Potency, µM (doses to about 114 µM), for inactives: at the highest dose activity change, negative = inhibition, actives largely listed as inhibitors. Q14191. AID 651768. hit rate 0.46% among 360,000. WRN helicase unwinding, fluorescent forked duplex, kinetic; also: % is scaled to controls: 0 for no effect and ±100 for the full control effect; nearly all actives have a fitted effect of over 55% in size
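Kinetic red-fluorescence monitoring (525/598 nm) tracks WRN helicase activity after 100 nM fluorophore-quencher forked duplex and 2 mM ATP are added to 20 nM enzyme pretreated 15 min at room temperature with compound.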
POLI inh = inhibitors of human DNA polymerase iota; Q9UNA4; Pol iota fluorescent replication assay, 10 min; Potency, µM (top dose mostly 115 µM), without a hit: at the highest dose activity, negative = inhibition, hits mostly inhibitors; hit rate 1% among 390,000
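Fluorescent replication assay read twice, at 0 min and 10 min after adding 50 nM (final) substrate. Enzyme (10 nM) and compounds were first incubated 15 min at room temperature; enzyme-free buffer wells were negative controls.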
Numbers without * were called inactive; u = inconclusive; x = not tested or not shown; ! = not confirmed by another sample; [ ] = dose if it differs, or a comment. Calls follow the shape of the dose curve; as a rule, active = well fitted curve in the direction sought with a large enough effect; inconclusive = small, poorly fitted or top-dose-only effect, or another doubt; inactive = no such curve, though single readings can be large; an effect the other way counts as inactive or inconclusive. Potency is read from the fitted curve at half-maximal effect.

SMILES	Pol eta inh	Pol beta inh	Pol kappa inh	L3MBTL1 block	WRN inhibitor	POLI inh
O=[N+]([O-])c1ccc2c(c1)C(O)n1nc(-c3ccc(Cl)cc3Cl)nc1S2 (stereo not drawn)	-5%	9%	6%	x	-14%	u
O=C(c1ccc(-c2cc(O)c3ncccc3c2)cc1)N1CCNCC1	-16%	x	6%	25µM*	x	-7%
Cn1c(NN)nc2c1c(=O)n(Cc1ccccc1)c(=O)n2C	u	40µM*	-16%	x	-6%	u
OCC1CCCCN1C(=S)NCc1ccco1 (stereo not drawn)	-13%	81%	0%	8%	10%	32%
C=CCc1cccc2cc(C(=O)Nc3ccc(F)cc3)c(=O)oc12	-1%	-30%	-25%	-2%	7%	2%
CCN(CC)C(=O)c1sc(NC(=O)Cc2ccc(OC)cc2)c(C#N)c1C	-5%	3%	-7%	x	-1%	2%
Nc1nonc1-n1nnc(C(=O)N/N=C/c2cccs2)c1CSc1ccccc1	-9%	-30%	-21%	x	-2%[11.6 µM]	u
Cc1cc(=O)[nH]c(SCC(=O)Nc2ccc(S(N)(=O)=O)cc2)n1	20µM*	u	u	x	-19%	40µM*
O=[N+]([O-])c1ccccc1NS(=O)(=O)c1ccccc1	-4%	x	x	x	5%	x
COc1ccc(/C=C2/C(=O)N(c3cccc(F)c3)N=C2C)c(OC)c1	11%	28%	-9%	0%[2.29 µM]	1%	1.1µM*
CCc1ccc(CNC(=O)c2cc3c(=O)n(Cc4cccs4)ccc3nc2C)cc1	11%	50µM*	-19%	x	x	u
CC(C)(C)n1nnnc1C(c1ccccc1)N1CCN(c2ccccc2)CC1 (stereo not drawn)	x	x	x	x	8%	x
CCOc1cc(CNc2ccc(O)cc2)cc(Br)c1OCc1ccccc1	-24%	-2%	-10%	x	x	40µM*
CC(/C=C/c1ccco1)=N/NC(=O)c1ccc(C)nc1	-2%	-17%	-1%	x	-11%	u
COc1ccc(CN2CCSc3sccc3C2=O)cc1	-2%	79µM*	-7%	x	-8%	-16%
O=C(COc1cccc2ccccc12)N/N=C/c1ccccc1OCc1ccc(C(=O)O)cc1	79µM*	89µM*	-25%	x	-8%[11.6 µM]	23%
CC(NC(=O)/C(C#N)=C/c1ccc(OCC(=O)O)cc1)c1ccccc1 (stereo not drawn)	18µM*	-13%	-17%	-10%	-4%	u
C=CCOc1ccc(/C=C\c2nc(O)c([N+](=O)[O-])c(=O)[nH]2)cc1OCC	20µM*	6%	-7%	x	-18%[11.6 µM]	u
CCOc1ccc(OCCC(=O)NNC(=O)c2nn(C)c(=O)c3ccccc23)cc1	u	35µM*	-32%	x	3%[11.6 µM]	u
COc1cc(/C=C(/C#N)C(=O)Nc2ccccc2)ccc1OCc1ccc(C(=O)O)cc1	79µM*	-4%	-4%	x	-14%[11.6 µM]	0%
COC(=O)Cc1nc(NC(=O)c2cccs2)sc1C	-12%	20%	-9%	x	0%	132%
CCc1nnc(NC(=O)c2sc3nc4c(cc3c2N)CCCCCC4)s1	40µM*	40µM*	-43%	u	-10%[11.6 µM]	25µM*
COc1ccc(C2C=C(c3ccc(Br)cc3)Nc3nnnn32)c(OC)c1 (stereo not drawn)	-19%	4%	-12%	x	x	-5%
Cc1ccc(N2C(N)=NC(N)=NC23CCCC3)c(C)c1	-6%	7%	-6%	-1%	-21%	5%
COc1ccccc1NC(=O)Cn1cc(S(=O)(=O)Cc2ccccc2)c2ccccc21	79µM*	u	-23%	x	x	-15%
SMILES	Pol eta inh	Pol beta inh	Pol kappa inh	L3MBTL1 block	WRN inhibitor	POLI inh
CCOC(=O)c1cc(-c2ccc(OC)cc2)n(CCC(=O)Nc2cccc(C)c2C)c1C	0%	-3%	-18%[60.1 µM]	x	x	12%
CCC1=NN2C(=N)/C(=C/c3cc(C)n(Cc4ccccc4)c3C)C(=O)N=C2S1	-17%	u	-5%	-18%	-26%	141%
COC1=CCC2([N+](=O)[O-])CN(CCO)CC1([N+](=O)[O-])C2 (stereo not drawn)	-9%	0.2µM*	-14%	-16%	-4%	4%
COCCNc1cc(-c2ccccc2C)ncn1	x	x	32µM*	x	x	x
Cc1ccc(C(=O)NCCn2cc(SCC(=O)Nc3cc(C)on3)c3ccccc32)cc1	-18%	2%	10%	x	-1%	-15%
Cc1cc(C)cc(NC(=O)CCc2nc3sc4c(c3c(=O)[nH]2)CCCC4)c1	20µM*	x	u	u	-15%	45µM*
O=Cc1cn[nH]c1-c1cccc([N+](=O)[O-])c1	-7%	-21%	6%	x	-1%	-14%
COc1cccc(C(=O)N2CCN(Cc3ccc(OC)cc3OC)CC2)c1	-3%	2%	-10%	0%	-2%	1%
Cc1ccc(NC(=O)CN2C(=O)S/C(=C\c3ccc(C(=O)O)cc3)C2=O)cc1	7%	39%	-3%	2%	1%	-5%
CNS(=O)(=O)c1ccc2c3c(cccc13)C(=O)N2	4%	68%	-11%	0%	u	-3%
COc1ccc(CN2CCNC(=O)C2CC(=O)NC2CCOCC2)cc1C (stereo not drawn)	-15%	0%	-9%	x	1%	15%
CC(C)CNC(=O)c1cccc(NC(=O)c2ccc(NC(=O)c3ccco3)cc2)c1	-9%	25µM*	-14%	x	-14%	u
CCOc1ccc(-c2nnc(SCC(=O)Nc3ccc4c(c3)c3ccccc3n4CC)n2N)cc1	u	40µM*	-37%	-9%	-19%[57.1 µM]	50µM*
N#Cc1ccc(N=c2ssnc2Cl)cc1	-9%	17%	-2%	6%	40µM*!	u
COc1ccc(N=c2ssnc2Cl)cc1	-8%	2%	7%	-1%	u	u
CCn1nnc(NC(=O)CSc2ccc(Cl)cc2)n1	50µM*	25µM*	79µM*	u	u	25µM*
COc1ccc(-c2cn3c(n2)sc2cc(C(=O)NCCc4ccccc4)ccc23)cc1	-10%	12%	-21%	x	x	9%
C#CCOCCOCCOCCNc1nc(N2CCN(C(=O)CCCCCCCCCCNC(=O)Cn3cc(CCCCCN)nn3)CC2)nc(N2CCN(C(=O)CCCCCCCCCCNC(=O)[C@H]([C@@H](C)CC)n3cc(CCCCCN)nn3)CC2)n1	u	x	7%	5%	56µM*	u
O=C(NC(C(=O)N/N=C/c1cccnc1)c1n[nH]c(=O)c2ccccc12)c1ccccc1 (stereo not drawn)	-15%	5%	4%	8%	-4%	30%
O=C(CC1N=C2c3ccccc3N=C(SCc3ccc(Cl)cc3)N2C1=O)NCc1ccco1 (stereo not drawn)	79µM*	u	u	-6%	-4%[11.6 µM]	u
COc1ccc(S(=O)(=O)c2nnn(-c3ccc(C(C)C)cc3)c2C)cc1	u	u	-28%	x	x	-4%
CCc1cccc2c1NC(=O)[C@]21[C@@H]2C(=O)N(Cc3ccccc3)C(=O)[C@@H]2[C@@H]2CCCN21	22µM*	u	-18%	-5%	-12%[57.1 µM]	u

Source: PubChem (National Center for Advancing Translational Sciences (NCATS))
